Bioassay records as filed in PubChem BioAssay.
Only some compounds are listed: those with a hit (about 0.7% of all), similar ones and a draw of the others.
FadD28 FP inh: inhibitors of Mycobacterium tuberculosis FadD28 bisubstrate binding; FadD28 bisubstrate probe binding, fluorescence polarization; inhibition, % at 12.5 µM; actives 0.22% (n = 360,000); in the data active = inhibition above about 8.5%, passing the limit was not always enough
DUSP3 inh: inhibitors of human VHR1 phosphatase (DUSP3). actives 0.52% (n = 290,000). inhibition, % at 13.3 µM. AID 1654. P51452. recombinant VHR phosphatase, pNPP absorbance; in the data active = inhibition above about 50%
Target sequence (P51452 whole entry, looked up): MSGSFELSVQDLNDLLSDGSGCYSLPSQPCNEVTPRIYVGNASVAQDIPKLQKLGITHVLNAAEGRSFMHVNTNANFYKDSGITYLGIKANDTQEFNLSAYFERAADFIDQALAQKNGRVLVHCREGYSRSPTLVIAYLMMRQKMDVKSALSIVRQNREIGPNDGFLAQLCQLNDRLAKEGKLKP
Mtb hypoxia rep: inhibitors of hypoxia-regulated fluorescent reporter in Mycobacterium tuberculosis; M. tuberculosis hypoxia-regulated fluorescent reporter, fluorescence; fluorescence inhibition, % (no concentration beside the values); actives 0.1% (n = 300,000); in the data active = fluorescence inhibition mostly above about 23%, no sharp cut-off; inactive = mostly below about 17%
BioA inh: blocks M. tuberculosis BioA enzyme activity. purified M. tuberculosis BioA enzyme, plate reader. inhibition, % at 9.99 µM. actives 0.096% (n = 360,000); in the data active = inhibition above about 40%
3CLpro inhibitor: SARS-CoV 3CLpro protease inhibition | P0C6X7 | recombinant SARS-CoV 3CLpro, quenched FRET peptide cleavage | inhibition, % at 6 µM | actives 0.14% (n = 290,000); in the data active = inhibition above about 12%
* hit, by the source's call; . = no result shown.

SMILES | FadD28 FP inh | DUSP3 inh | Mtb hypoxia rep | BioA inh | 3CLpro inhibitor
CC(/C=C/c1ccccc1)=NNC(=O)c1ccc(Br)cc1 | . | . | 1.7 | . | .
CCC1=[N+]([O-])C(C)(C(C)=NO)N(O)C1(C)C (centres undefined) | . | . | -5.3 | . | .
COc1ccc(NC(=O)c2cc3c(-c4ccc(OC)c(OC)c4)nn(C)c3s2)cc1OC | 25.5* | -12.9 | 0.8 | 1.2 | 1.5
Cc1csc(NC(=O)CSc2nnc(NC(=O)NC(C)(C)C)s2)n1 | 12.0* | . | 3.6 | -1.0 | .
CCOC(=O)NNC(=O)c1[nH]c2ccc(Br)cc2c1-c1ccccc1 | -1.9 | 54.7* | -15.1 | -0.4 | 1.9
CCc1cc(=O)oc2c(C)c(OCC(=O)NCCCN3CCOCC3)ccc12 | -1.2 | 60.8 | 2.2 | 3.3 | -2.4
Cc1nn(-c2ccccc2Cl)c(Cl)c1/C=N/Nc1cccc(C(=O)O)c1 | 15.9* | -1.0 | . | . | -1.7
O=C(CSCc1ccc(Cl)cc1)Nc1ccccc1O | -1.7 | 13.0 | 64.6* | -0.2 | 3.9
CC(C)CC(COc1ccccc1)N1CCN(C)CCC1=O (centres undefined) | . | . | 5.5 | . | .
Cc1sc(-n2c(C)cc(C=C3C(=O)NC(=O)NC3=O)c2C)c(C#N)c1C | . | 2.6 | -6.2 | . | 9.9
O=C(NN=Cc1c(F)cccc1Cl)C(=O)N1CCCCCC1 | . | . | -0.4 | . | .
COc1ccccc1C(=O)N1CCN(S(=O)(=O)c2ccccc2)CC1 | 0.2 | 57.1* | 12.7 | -0.2 | 3.5
COc1ccc(CNC(=O)COc2ccc(OC)cc2)cc1 | 21.9* | 22.2 | -3.4 | -0.3 | -2.4
CC(=O)Nc1c2c(nn1-c1ccccc1C)CS(=O)(=O)C2 | 2.2 | 56.9* | -7.9 | -1.2 | -1.8
Cc1ccc(NC2CCCN(C(=O)CCc3ccncc3)C2)cc1C (centres undefined) | -2.4 | 18.8 | -9.6 | 0.4 | -0.9
[O-][n+]1c2ccccc2[n+]([O-])c2cc(O)ccc21 | -1.3 | 6.0 | 41.8* | 2.6 | -2.9
Nc1ccc(-c2nc3c(Cl)c(N)ccc3[nH]2)cc1 | 11.4* | -0.5 | 3.3 | -6.8 | 0.6
CCc1ccc(C(C)=NNC(=O)c2ccc(-n3cnnn3)cc2)cc1 | . | . | 19.5* | . | .
COC(=O)C(CCSC)NC(=O)NC1CCN(Cc2ccccc2)CC1 (centres undefined) | . | . | -2.0 | . | .
O=C1CSC(=S)N1/N=C/c1ccc(O)c(O)c1O | 9.4* | 5.4 | . | -0.6 | 5.8
CCN=c1scc(-c2ccco2)n1/N=C/c1ccc(OC)c(O)c1 | 9.4* | -3.4 | . | -0.7 | -6.0
CC(=CC(=O)c1ccccc1)Nc1ccc2c(c1)OCO2 | . | . | 5.0 | . | .
NCCCCC1NC(=O)c2cc([N+](=O)[O-])cc(F)c2NCCCCC(C(N)=O)NC(=O)C(CCC(N)=O)NC1=O (centres undefined) | . | . | 2.9 | . | .
C=CCOC(=O)c1cc(-c2ccc(/C=C3\C(=O)NC(=O)C(C#N)=C3C)o2)ccc1Cl | 20.3* | 11.6 | 9.4 | 6.6 | -2.5
Cc1onc(-c2ccccc2Cl)c1C(=O)NC(=S)NCC(=O)c1ccccc1 | -0.6 | 57.4* | 10.1 | . | -3.3
SMILES | FadD28 FP inh | DUSP3 inh | Mtb hypoxia rep | BioA inh | 3CLpro inhibitor
O=C(Nc1ccc(OCC(=O)N2CCOCC2)cc1)Nc1cccc(Cl)c1 | -2.7 | 19.8 | 13.6 | . | -3.0
COc1ccc(NS(=O)(=O)c2ccc(N3CCOCC3)c(N)c2)cc1 | -3.1 | . | 28.5* | 1.6 | .
COc1ccccc1NC(=O)CN1CCN(C2c3ccccc3-c3ccccc32)CC1 | -1.0 | 50.8* | . | -1.1 | 6.3
Cc1cc2[nH]c3c(c[n+](C)c4ccccc34)c2cc1C | -5.4 | 29.6 | 64.5* | . | -12.0
O=[N+]([O-])c1cccc(/C=N/n2c(C3CCCCC3)n[nH]c2=S)c1 | 18.5* | -36.0 | . | . | 3.0
Oc1ccc(-c2csc(Nc3ncccn3)n2)cc1 | . | -4.4 | . | . | 2.7
Cc1cccc2c1ncc1c(=O)n(-c3ccccc3)[nH]c12 | -4.7 | 56.9* | 2.3 | . | 0.4
C#CCNC(=O)C1=CC(C2CCCCC2)CC(OCCCCO)O1 (centres undefined) | . | . | 5.3 | . | .
COc1ccc(NC(=O)COc2ccccc2C)cc1S(=O)(=O)N1CCCCC1 | 1.7 | . | -0.2 | -1.5 | .
CCOc1ccc(C=NNC(=O)C(O)c2ccccc2)c(O)c1 (centres undefined) | . | . | -5.6 | . | .
CCCn1nc([N+](=O)[O-])c(C(C#N)c2nc3ccccc3s2)c(Cl)c1=O (centres undefined) | 25.7* | 4.7 | 14.2 | 8.4 | 2.3
COc1ccc(C(=O)N=C2SC3CS(=O)(=O)CC3N2c2ccccc2)cc1OC (centres undefined) | -1.3 | 52.3* | 5.4 | -1.6 | -5.8
COC(=O)C1C(c2ccccc2)NC(=O)N(CCc2cc(OC)c(OC)c(OC)c2)C1C (centres undefined) | . | . | 18.0 | . | .
O=C(O)CP(=O)(O)c1ccc(Cl)cc1 | -0.3 | 50.8* | . | -2.4 | 7.4
O=c1[nH]c2ccccc2nc1C=Cc1ccc(O)cc1 | . | . | 0.0 | . | .
Cc1nnc2n(Cc3ccccc3)c(=O)c3c4c(sc3n12)CCCC4 | . | 8.2 | . | . | .
CCc1cccc2c(C(=O)CN3C(=O)NC4(CCc5ccccc54)C3=O)c[nH]c12 (centres undefined) | 33.1* | . | -7.7 | -0.1 | .
CC(C)n1c(NCCO)nc2ccccc21 | -0.4 | 15.1 | -0.1 | . | 3.8
CC(C)CC(NC(=O)OC(C)(C)C)C(=O)N1CCC(C(=O)O)CC1 (centres undefined) | . | . | 8.4 | . | .
CC(=O)c1cccc(OCc2cc(C(=O)N(C)Cc3cnccn3)no2)c1 | -1.7 | 50.2* | 7.9 | 1.8 | -3.8
COc1ccc(N(CC(=O)NC2CCCC2)C(=O)CCC(=O)Nc2nc(C)cs2)cc1OC | 0.1 | 52.9* | -4.7 | -0.9 | -0.6
CSc1ccc(CNCc2ccc3c(c2)OCO3)cc1 | 0.2 | 55.4* | 1.8 | -1.0 | 4.3
O=C(NN=Cc1cc([N+](=O)[O-])ccc1N1CCNCC1)c1ccc([N+](=O)[O-])cc1 | . | . | -13.9 | . | .
COc1cccc(CNC(=O)Cn2ccc3cc(S(=O)(=O)N4CCCC4)ccc32)c1 | 0.3 | 17.8 | -9.7 | -0.6 | -2.8
Cc1ccc(NC(=S)N(CCN(C)C)Cc2cccs2)cc1 | -1.1 | 9.9 | 7.2 | . | -2.0
SMILES | FadD28 FP inh | DUSP3 inh | Mtb hypoxia rep | BioA inh | 3CLpro inhibitor
CCC(C)N(C(=O)COC(=O)c1cc([N+](=O)[O-])ccc1N1CCOCC1)C1CCS(=O)(=O)C1 (centres undefined) | 0.1 | . | 1.6 | -2.6 | .
Cc1ccc(NC(=O)CN2C(=O)NC(=Cc3ccco3)C2=O)cc1 | . | . | 2.3 | . | .
COc1ccc(NC(=O)N(C)CC2Oc3ccc(NC(=O)CCN4CCOCC4)cc3C(=O)N(C(C)CO)CC2C)cc1 (centres undefined) | . | . | -5.8 | . | .
O=C(Nc1ccc2c(c1)[C@H]1C[C@H](CC(=O)N3CCc4ccccc4C3)O[C@H](CO)[C@H]1O2)c1cccnc1 | . | . | . | 35.8 | .
Cc1cc(OCC(=O)NC2CC(C)(C)NC(C)(C)C2)c2c(C)cc(=O)oc2c1 | -3.1 | 55.6* | -6.1 | -0.1 | -3.2
c1ccc(-c2csc(Nc3ncccn3)n2)cc1 | -1.2 | 55.4* | -5.9 | . | 5.4
COc1ccccc1S(=O)(=O)N1CC[C@H]2[C@H](CO)Nc3ccc(-c4ccccc4)cc3[C@H]21 | . | . | . | 9.6 | .
